Screening results as filed in PubChem.
A selection: hits, their analogues and other compounds. The true share with any hit is near 10%.
FLuc inh-1: Firefly luciferase inhibition profiling of diverse chemical library using quantitative high-throughput screening; Luciferin 4-monooxygenase (Photinus pyralis), P08659; purified P. pyralis luciferase, luminescence, biochemical; Potency, µM (series often up to 115 µM), most hits filed as inhibitors; 2.5% of 76,000 active; further: on the % scale 0 is the no-effect control and ±100 the full control effect; nearly all actives have a fitted effect of over 65% in size
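FLuc 10nM, D-luciferin 10uM, ATP 10uM, Mg acetate 10mM, Tris acetate pH 7.5, Tween/BSA; cpd qHTS; enzyme added last; CCD luminescence.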
3T3 cytotox: Cytotoxic Profiling in NIH 3T3 Cell Line of Diverse Libraries Using Quantitative High-Throughput Screening; NIH 3T3 viability, CellTiter-Glo ATP luminescence, 48-72 h; Potency, µM (doses to about 96.7 µM), inactives show at the top dose activity change, negative = cytotoxicity, hits mostly inhibitors; 4.3% of 94,000 active; AID 1345082, 2018; further: on the % scale 0 is the no-effect control and ±100 the full control effect; nearly all actives have a fitted effect of over 55% in size
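Cells were seeded at 400 per well, treated with pin-transferred compound, and kept 48 or 72 hr at 37 °C before CellTiter-Glo addition and luminescence imaging of cellular ATP.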
GPT2 inhibitor: Primary qHTS assay for inhibitors of Glutamate pyruvate transaminase 2 (GPT2). Alanine aminotransferase 2 (Homo sapiens), Q8TD30. 0.25% of 100,000 active. Potency, µM (doses to about 57.7 µM), without a hit: at the highest dose activity change, negative = inhibition, actives largely listed as inhibitors. Recombinant GPT2, coupled pyruvate oxidase/HRP Amplex Red fluorescence; further: on the % scale 0 is the no-effect control and ±100 the full control effect; nearly all actives have a fitted effect of over 60% in size
Target sequence (Q8TD30 whole entry, looked up): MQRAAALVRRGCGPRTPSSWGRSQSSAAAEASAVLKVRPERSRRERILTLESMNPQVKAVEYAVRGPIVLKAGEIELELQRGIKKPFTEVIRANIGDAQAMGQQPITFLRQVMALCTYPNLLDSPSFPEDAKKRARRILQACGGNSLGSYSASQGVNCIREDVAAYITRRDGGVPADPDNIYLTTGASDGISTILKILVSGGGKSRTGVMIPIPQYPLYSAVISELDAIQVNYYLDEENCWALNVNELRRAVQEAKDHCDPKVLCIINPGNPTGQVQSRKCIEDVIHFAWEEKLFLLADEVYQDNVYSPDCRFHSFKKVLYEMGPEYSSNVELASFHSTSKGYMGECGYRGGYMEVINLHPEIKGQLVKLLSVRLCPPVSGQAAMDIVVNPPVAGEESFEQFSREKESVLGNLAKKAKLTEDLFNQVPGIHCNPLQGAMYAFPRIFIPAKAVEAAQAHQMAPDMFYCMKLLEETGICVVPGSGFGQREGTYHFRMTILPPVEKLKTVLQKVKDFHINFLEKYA
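Fluorescence of coupled pyruvate oxidase/HRP/Amplex Red system (50uM Amplex, 30 min, dark) reports pyruvate formed by GPT2. Enzyme reaction: 10ng/uL GPT2, 2mM L-alanine, 250uM a-KG, 30 min room temperature, pH 7.5; 50uM AOA control.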
HEK cytotox: Cytotoxic Profiling in HEK 293 Cell Line of Diverse Libraries Using Quantitative High-Throughput Screening. HEK 293 viability, ATP luminescence (CellTiter-Glo), 48-72 h. Potency, µM (top dose mostly 115 µM), for the others: at the top dose activity change, negative = cytotoxicity, most hits filed as inhibitors. 6.6% of 94,000 active; further: on the % scale 0 is the no-effect control and ±100 the full control effect; nearly all actives have a fitted effect of over 60% in size
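Pintool-delivered compounds were incubated with HEK 293 cells (250 cells/well) at 37 degree Celsius for 48 or 72 hr. ATP-dependent luminescence (CellTiter-Glo) then reported remaining viable cells.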
hNpr1 antagonist: Natriuretic polypeptide receptor (hNpr1) antagonism - Primary qHTS; HEK293 hNpr1 GloSensor cGMP, ANP-stimulated luminescence; Potency, µM (top dose mostly 46.3 µM), inactives show top-dose activity change, negative = inhibition, usual class: inhibitors; 1.6% of 76,000 active; AID 1347048, 2019; calls by dose curve; further: on the % scale 0 is the no-effect control and ±100 the full control effect; nearly all actives have a fitted effect of over 60% in size
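HEK293 cells stably expressing human Npr1 and cGMP GloSensor pGS-40F, loaded 2 h with 2% GloSensor reagent, given compound 30 min at room temperature. Luminescence read before and 20 min after 0.1 nM hNppA.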
FLuc SDR no ATP: Firefly luciferase (FLuc-C-HiBiT) SDR gain of signal screen - without ATP. Potency, µM (series often up to 32.7 µM), without a hit: at the highest dose activation (signal gain), hits mostly activators. 7.8% of 1,300 active. Purified FLuc-C-HiBiT, Nano-Glo HiBiT luminescence, no ATP. shares compounds with FLuc inh-1; further: nearly all actives have a fitted effect of over 55% in size
FLuc SDR ATP: Firefly luciferase (FLuc-C-HiBiT) SDR gain of signal screen - plus ATP. purified FLuc-C-HiBiT + ATP, HiBiT complementation luminescence. shares compounds with FLuc inh-1. 8.7% of 1,300 active. Potency, µM (titrated, usually from 32.7 µM), without a hit: top-dose activation (gain of signal), usual class: activators;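 further: signal reports ligand binding via conformational change of the enzyme rather than luciferase catalysis; % of control where 0% means no effect; nearly all actives have a fitted effect of over 55% in size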
FLuc inh-2: Firefly luciferase (FLuc-C-HiBiT) enzymatic inhibition screen - Functional assay; shares compounds with FLuc inh-1; purified FLuc-C-HiBiT enzyme, luciferin luminescence; Potency, µM (doses to about 32.7 µM), for inactives: at the top dose activity change, negative = inhibition, hits mostly inhibitors; 42% of 1,300 active; further: on the % scale 0 is the no-effect control and ±100 the full control effect; nearly all actives have a fitted effect of over 70% in size
An asterisk follows results filed as active; i = inactive; ? = inconclusive; . = not tested or not shown; [ ] = remark or other dose. Unless noted, the call rests on the fitted dose curve; in most records, active means well fitted curve in the direction sought with a large enough effect; inconclusive means small, poorly fitted or top-dose-only effect, or another doubt; inactive means no such curve, though single readings can be large; an effect the other way counts as inactive or inconclusive. Potency means the concentration at half of the fitted maximal effect.

SMILES	FLuc inh-1	3T3 cytotox	GPT2 inhibitor	HEK cytotox	hNpr1 antagonist	FLuc SDR no ATP	FLuc SDR ATP	FLuc inh-2
CCOc1ccc2c(n1)CCN(C(=O)Cc1cccc(C)c1)C2	i	-26%	-5%	-13%	3%	.	.	.
O=C(NC1CCCN(c2cc(-c3ccc(F)cc3)[nH]n2)C1)c1ccc2ncccc2c1 (stereo unspecified)	4.5µM*	?	?	?	-19%	-3%	-3%	8.8µM*
CCc1nc2c(c(-c3ccc(Cl)cc3)n1)CCN(C(=O)c1ccc(C(F)(F)F)cc1)CC2	i	?	i	?	0%	.	.	.
CN(C)CCCC(=O)N1Cc2ccccc2CC2(CCN(CC3CCOCC3)CC2)C1	.	0%	0%	-1%	.	.	.	.
O=C(Nc1cnc(-c2ccccc2)nc1)C1CCCCC1	1µM*	i	i	-9%	?	?	?	2µM*
Cc1ccc(NC(=O)Nc2ccc(C)n(CC(=O)N3CCC(C)CC3)c2=O)cc1	4.5µM*	-17%	i	?	-18%	?	?	3.9µM*
Cc1nn(-c2ccccc2)c2c1C(C)N(C1CCN([S+](C)(=O)[O-])CC1)C2=O (stereo unspecified)	.	-10%	.	i	.	.	.	.
Oc1cc(-c2nc3ccccc3s2)cc2c1OCCN(Cc1cccn1-c1ccc(Cl)cn1)C2	.	.	.	.	.	16%	13%	-10%
COc1ccc2c(c1)OC[C@@H]1CN(C)C(=O)CCN(C(=O)c3ccccc3OC)[C@H]21	.	?	.	-22%	.	.	.	.
COc1cccc(Nc2cc3c(cn2)CN(Cc2cccnc2)CCN3)c1	5µM*	?	-6%[88.5 µM]	?	-17%[70.6 µM]	?	14%[49.3 µM]	?
Cc1cnc(C(=O)N2Cc3ccccc3OC3(CCN(C(C)C)CC3)C2)cn1	.	-14%	-1%	i	.	.	.	.
Cc1cc(-c2cc3c(cn2)CN(Cc2ccccn2)CCN3)ccn1	14µM*	89µM*	-1%[88.5 µM]	?	2%[70.6 µM]	21%[49.3 µM]	19%[49.3 µM]	?
c1ccc(CNc2nc(-c3ccccc3)no2)cc1	14µM*	?	i	?	?	19%	14%	?
O=C(NCc1ccccc1F)C1CCN(C(=O)c2ncn3c2COC(c2ccccc2)C3)CC1 (stereo unspecified)	10µM*	-1%	i	5%	0%	15%	?	3.5µM*
Cc1cc(-c2nc3cc(F)ccc3s2)ccc1N	.	.	.	.	.	?	?	1.1µM*
Cc1ccccc1CCC1CCCNC1 (stereo unspecified)	i	-18%	2%	-19%	6%	.	.	.
COc1ccc(-c2cn3nc(N4CCCC(C(=O)NCc5ccccc5OC)C4)sc3n2)cc1 (stereo unspecified)	.	.	.	.	.	15%	13%	?
Cc1cnc(C(=O)NC2C[C@H]3CC[C@@H](C2)N3C(=O)CCC2CCCCC2)cn1 (stereo partly specified)	.	?	i	?	.	.	.	.
C[S+](=O)([O-])Nc1cccc(-c2nc(N3CCOCC3)cc3c2CN(CC2CC2)C3=O)c1	i	?	3%	-22%	-2%	.	.	.
COc1ccccc1CNC(=O)C1CCN(C(=O)c2ncn3c2COC(c2ccccc2)C3)CC1 (stereo unspecified)	13µM*	i	-3%	-4%	-3%	11%	?	6.2µM*
CSc1ccc(/C=C/c2nc3ccccc3n2S(=O)(=O)c2ccc(Br)cc2)cc1	.	.	.	.	.	7.9µM*	?	0.7µM*
COc1cccc(CN2CCc3c(cc(C(=O)Nc4cc(C)ccc4OC)n3C)C2)c1	8.9µM*	?	-10%	32µM*	-6%	12%	14%	-11%
COc1cccc(C(=O)Nc2cccc(OCc3cc(=O)n4c5c(sc4n3)CCCC5)c2)c1	.	.	.	.	.	21%	11%	?
COc1cccc(-c2nc(-c3cccc(C(=O)O)c3)no2)c1	.	.	.	.	.	12µM*	0.007µM*	0.0039µM*
CCOCC(=O)N1CCCN(S(C)(=O)=O)c2ccccc21	i	4%	-9%	i	4%	.	.	.
SMILES	FLuc inh-1	3T3 cytotox	GPT2 inhibitor	HEK cytotox	hNpr1 antagonist	FLuc SDR no ATP	FLuc SDR ATP	FLuc inh-2
CCCCOc1nc(N)c2[nH]c(=O)n(Cc3cccc(CC(=O)OC)c3)c2n1	.	.	.	.	.	11%	7%	2%
CC(C)CCN1CCC2(C1)NC(=O)c1ccccc1CO2 (stereo unspecified)	i	-26%[138 µM]	i	-15%[172 µM]	0%[70.6 µM]	.	.	.
CSc1ccc(/C=C/c2nc3ccccc3n2S(=O)(=O)c2ccc(F)c(C)c2)cc1	.	.	.	.	.	5µM*	?	0.7µM*
O=C(NCc1ccccc1F)c1nc2sccn2c1-c1cccnc1	.	?	?	i	.	.	.	.
O=C1CCN(C(=O)Cc2ccccc2)CCCC(c2nc(-c3cnccn3)no2)CCN1 (stereo unspecified)	i	-6%	i	-8%	5%	.	.	.
COc1ccc(CN2C(=O)[C@H](OC)[C@@H]2C2=CCN(C(=O)c3cccc(C#N)c3)CC2)cc1	.	-36%	-29%	-18%	.	.	.	.
